Active and inactive are the calls of the source. Calls come from the whole dose curve; as a rule, active = well fitted curve in the direction sought with a large enough effect; inactive = no such curve, though single readings can be large or run the other way.

Pyruvate kinase PKM (Homo sapiens), sequence (P14618 whole entry, looked up, canonical isoform): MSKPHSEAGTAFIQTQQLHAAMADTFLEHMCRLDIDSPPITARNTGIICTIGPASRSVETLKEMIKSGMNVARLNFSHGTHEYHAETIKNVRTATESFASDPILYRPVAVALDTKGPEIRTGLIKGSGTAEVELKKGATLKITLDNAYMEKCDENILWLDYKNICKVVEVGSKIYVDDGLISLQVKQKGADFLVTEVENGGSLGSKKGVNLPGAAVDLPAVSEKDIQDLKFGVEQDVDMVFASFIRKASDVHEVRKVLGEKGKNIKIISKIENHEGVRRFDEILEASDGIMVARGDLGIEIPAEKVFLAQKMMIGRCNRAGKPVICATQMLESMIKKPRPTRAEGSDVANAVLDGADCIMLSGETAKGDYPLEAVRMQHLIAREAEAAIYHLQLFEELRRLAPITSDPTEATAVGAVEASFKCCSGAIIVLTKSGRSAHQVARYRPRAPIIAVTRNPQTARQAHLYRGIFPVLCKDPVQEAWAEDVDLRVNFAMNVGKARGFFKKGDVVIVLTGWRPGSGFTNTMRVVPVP

The test concerns the target Pyruvate kinase PKM (Homo sapiens) (UniProt P14618). The test can be described thus: qHTS for Activators of Human Muscle Isoform 2 Pyruvate Kinase: Extended Characterization using M1 for Probe 2. The following applies: purified hPK-M1, Kinase-Glo ATP luminescence, 1 h; series mostly up to 57.7 µM. On the procedure:
Human pyruvate kinase muscle isoform 1 (hPK-M1) enzyme was supplied as a highly purified (>95% pure) preparation from Harvard Medical School and assayed for its ability to generate ATP from ADP using phosphoenolpyruvate (PEP) as a substrate. ATP generation was detected in a coupled reaction by luciferase-mediated luminescence, an ATP-dependent process. Pyruvate kinase substrates, PEP and ADP, were present in the assay at Km and approximately 10-fold below Km respectively. The enzyme was assayed at an intermediate level of activity to screen for both inhibitors and activators. NIH Chemical Genomics Center [NCGC] NIH Molecular Libraries Probe Centers Network [MLPCN] MLPCN Grant: MH085679 Assay Submitter (PI): Matthew G. Vander Heiden, Harvard Medical School
Three uL of substrate mix (at r.t.) in assay buffer (50 mM Imidazole pH7.2, 50 mM KCl, 7 mM MgCl2, 0.01% Tween 20, 0.05% BSA) was dispensed into white solid bottom 1,536 well microtiter plates so that the final concentrations of substrates in the assay were 0.1 mM ADP and 0.5 mM PEP. 23 nL of compound were delivered by a pin tool and 1 uL of enzyme mix (final concentration of 1 nM) in assay buffer (4 degree Celsius) was added. Plates were incubated at room temperature for 1 hour. Two uL of detection mix (Kinase-Glo, Promega; at 4 degree Celsius protected from light) was added and luminescence read by a ViewLux (Perkin Elmer) at 1 second exposure/plate. Data were normalized to the uninhibited (row 31). Additionally, a no enzyme and 5-fold enzyme control was dispensed in row 32, split equally between the two conditions.
On the technique in general: Quantitative high-throughput screening tests each substance at several concentrations.
`Cc1ccc(NS(=O)(=O)c2ccc3c(c2)CCC(=O)N3)cc1C`: the compound was called inactive.
The result for `O=S(=O)(c1ccc2c(c1)OCCO2)N1CCN(S(=O)(=O)c2c(F)cccc2F)CC1` reads “inactive”; that for `Nc1cccc(S(=O)(=O)N2CCCN(S(=O)(=O)c3ccc4c(c3)OCCO4)CC2)c1`, “inactive”.
As to `COc1cccc(Cn2ncc3c4sc(S(C)=O)cc4n(C)c3c2=O)c1` (stereo not given), the outcome was inactive.
For the compound `Cn1c2cc(S(C)=O)sc2c2cnn(Cc3cccc(N)c3)c(=O)c21` (stereo not given), the outcome was inactive.

The values are drawn from PubChem BioAssay AID624387 (National Center for Advancing Translational Sciences (NCATS), 2012).
